This is a sample that favours compounds with a hit; in the whole collection about 1% have one here.
Mtb betalactam: beta-lactam sensitization of Mtb H37Rv; actives 0.27% (n = 330,000); inhibition, % at 25 µM; M. tuberculosis H37Rv growth with meropenem, percent inhibition; AID 434955; call rule not given here;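 further: growth measured after seven days incubation then overnight dye step; 0% = bacteria only wells and 100% = bacteria with antibiotic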
RN4220 kill: kills Staphylococcus aureus RN4220; S. aureus RN4220 growth, OD600, 16 h; inhibition, % (no concentration beside the values); actives 0.33% (n = 330,000); AID 1259311; in the data active means inhibition above about 85%;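 further: plate controls were untreated cells for no effect and reference antibiotic for full effect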
SSB-PriA inh: inhibitors of Klebsiella pneumoniae PriA binding to SSB C-terminal tail; AlphaScreen SSBct-PriA binding, biotinylated peptide; actives 0.6% (n = 430,000); inhibition, % at 33 µM; AID 1272365; in the data active means inhibition mostly above about 37%, no sharp cut-off; inactive means mostly below about 20%;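 further: plate controls were negative control peptide for no effect and reference peptide for full effect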
Mtb hypoxia rep: Mtb hypoxia fluorescent reporter inhibition; M. tuberculosis hypoxia-regulated fluorescent reporter, fluorescence; fluorescence inhibition, % (concentration not given with the values); actives 0.1% (n = 300,000); in the data active means fluorescence inhibition mostly above about 23%, no sharp cut-off; inactive means mostly below about 17%
ugtP null kill: kills S. aureus RN4220 lacking UgtP. S. aureus RN4220 ugtP deletion, OD600 growth, 16 h. growth inhibition, % (no concentration beside the values). actives 0.54% (n = 330,000). AID 1259309; in the data active means growth inhibition above about 68%;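 further: plate controls were untreated wells for no effect and antibiotic for full effect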
Starred values were filed as active, the others as inactive; nt = no result shown; ! = a repeat was not active.

SMILES | Mtb betalactam | RN4220 kill | SSB-PriA inh | Mtb hypoxia rep | ugtP null kill
COc1ccc(C2C(C#N)=C(N)Oc3n[nH]c(-c4ccccn4)c32)c(OC)c1OC (stereo not given) | -5 | -9 | 70* | 8 | -6
O=S(=O)(c1cccs1)N1CN(Cc2ccco2)c2nc3ccccc3nc21 | -7 | 3 | 5 | 14 | 18
Cc1cc(N)n(-c2nc(-c3ccccc3)cc(=O)[nH]2)n1 | nt | nt | 53*! | nt | nt
CC(C)C[C@@H](C(=O)NCc1ccco1)N1C(=O)N2CCc3c([nH]c4ccccc34)[C@@]2(C)C1=O | -4 | 0 | 19 | nt | -5
CC(C)(O)C(O)COc1c2ccoc2cc2oc(=O)ccc12 (stereo not given) | -6 | 4 | 40* | 7 | 4
Cc1nn(S(=O)(=O)c2ccccc2[N+](=O)[O-])c(C)c1Sc1ccccc1 | nt | nt | 37* | nt | nt
CCOC(=O)c1cnn2ccc(NC(=O)Cc3ccccc3Cl)cc12 | nt | nt | -8 | nt | nt
COCCN=c1scc(-c2cc(OC)c(OC)c(OC)c2)n1/N=C/c1c(C)[nH]c2ccccc12 | 5 | nt | nt | nt | nt
O=C(NCCn1ccnc1-c1ncccn1)Nc1cccs1 | nt | nt | 124* | nt | nt
CCN1/C(=C\c2ccc3cc(C)ccc3[n+]2CC)Sc2cc(C)c(C)cc21 | nt | 100* | nt | nt | 100*
CCN1CCN(C(=O)c2cc3c(OC)c(OC)c(OC)cc3[nH]2)CC1 | 0 | 2 | 64* | 7 | 1
CC(C)(C)NC(=O)COc1coc(CN2CCN(c3ccccc3)CC2)cc1=O | nt | nt | -13 | nt | nt
Nc1c(Cl)cc(C2=NCCn3c2c2ccc([N+](=O)[O-])cc2[n+]3[O-])cc1Cl | 98 | 54 | 19 | 45* | 63
CCOc1ccc(CCNC(=O)c2ccc(CS(=O)Cc3ccccc3Cl)o2)cc1 (stereo not given) | 7 | -3 | -3 | 10 | 14
Cc1ccc(CNc2nccn(-c3cccc(Cl)c3C)c2=O)cc1 | nt | nt | 46* | nt | nt
COC(=O)c1ccccc1NC(=O)c1ccccc1OC | 96 | 6 | -38 | nt | -1
Oc1cccc2ccc[n+](CC(O)Cn3c4ccccc4c4ccccc43)c12 (stereo not given) | 8 | -1 | 73* | 2 | -7
Cc1cc(C(=O)Nc2nnc(-c3cc(C)nn3C)o2)on1 | nt | nt | 49* | nt | nt
CS(=O)(=O)c1ccc(NC(=O)c2cccc3ccccc23)cc1 | nt | nt | -13 | nt | nt
C#CC[N+](C)(C)CCCCCCCC | 3 | 7 | -4 | 3 | 15
Cc1ccccc1-c1noc(CC2CCCN(S(=O)(=O)c3c(C)noc3C)C2)n1 (stereo not given) | nt | nt | -9 | nt | nt
Cc1nn(C)c(C)c1S(=O)(=O)NCCn1ccc(-c2ccccn2)n1 | nt | nt | 0 | nt | nt
CCN1CCCc2cc(CCNC(=O)C(=O)NCCc3ccccc3)ccc21 | nt | nt | 32 | nt | nt
CC(C)C(=O)N1CCc2ccc(NC(=O)c3ccc(F)c(F)c3)cc2C1 | nt | nt | -7 | nt | nt
CC(C)CC(=O)NC(=S)Nc1ccc(S(=O)(=O)Nc2nccs2)cc1 | -4 | 2 | -12 | 10 | 92*
SMILES | Mtb betalactam | RN4220 kill | SSB-PriA inh | Mtb hypoxia rep | ugtP null kill
CCCCCCCCCCS(=O)(=O)NN=Cc1ccccc1OC | nt | 4 | 3 | 7 | 97*
O=C(CCc1ccccc1O)N/N=C/c1ccc(Sc2cccc3cccnc23)o1 | 9 | nt | nt | nt | nt
CCCCN(C)S(=O)(=O)c1ccc(C(=O)Nc2nnc(Cc3cccs3)o2)cc1 | nt | nt | 58* | nt | nt
N#Cc1ccc(OC2CCN(C(=O)c3cccc(C(F)(F)F)c3)CC2)nc1 | nt | nt | -5 | nt | nt
CCCc1sc(NN=Cc2ccccn2)nc1-c1ccc(F)cc1 | nt | 5 | 41* | -4 | -33
O=C1NC(=S)N(S(=O)(=O)c2c(Cl)cccc2Cl)C1Cc1ccccc1 (stereo not given) | nt | nt | 86* | nt | nt
COC(=O)[C@@H]1C[C@@H]2CC[C@@H](O)C[C@@H]2N1Cc1ccc(C(F)(F)F)cc1 | -4 | nt | -1 | nt | nt
NC(=NCCCCCCN=C(N)N=C(N)Nc1ccc(Cl)cc1)N=C(N)Nc1ccc(Cl)cc1 | nt | 100* | 29 | nt | 100*
CCCCCNC(=O)c1cn(CC)c2cc(N3CCN(C)CC3)c(F)cc2c1=O | 2 | -2 | -6 | 23 | 8
C=CCOC(=O)C1=C(C)NC(=O)NC1c1ccc(Cl)cc1 (stereo not given) | -5 | 4 | 102* | 4 | 1
Cc1ccc(S(=O)(=O)N2CCOCC2)cc1NC(=O)C(c1ccc(Cl)cc1)C(C)C (stereo not given) | -2 | 89* | -3 | 3 | 91*
CCCCNC(=S)NCc1ccc2[nH]c(C)cc2c1 | -1 | 9 | 50*! | -7 | 5
CNC(=O)c1c(NC(=O)C2COc3ccccc3O2)sc2c1CCC(C)C2 (stereo not given) | nt | nt | 1 | nt | nt
CCOc1ccc(C=NN(C)c2ccccc2)cc1OC | nt | 10 | 39* | 9 | 17
CN(C)CCCN(C(=O)c1sc2ccccc2c1Cl)c1nc2c(F)cccc2s1 | -4 | -3 | 13 | -1 | -12
c1ccc(OC2CC3CCC(C2)N3)nc1 (stereo not given) | nt | nt | 96* | nt | nt
COc1ccc(Nc2oc(COc3ccc(Cl)cc3)nc2C#N)cc1 | -1 | 1 | 41* | 9 | -5
CC(=O)C(=Nc1ccccc1Cl)NNc1ccc(Cl)cc1 | 94 | -10 | 50* | -86 | -17
Fc1ccccc1Cn1nnc2ccccc21 | nt | nt | -33 | nt | nt
O=C(CSc1nc2ccccc2c(=O)n1Cc1ccccc1)Nc1ccc(Br)cc1C(=O)O | -8 | 76 | -6 | -2 | 99*
CN1CCN(c2ccc(NC(=S)NC(=O)/C=C/c3ccco3)cc2)CC1 | 1 | 0 | 5 | 10 | 89*
Cc1cc(NC(=O)CSc2ccc(N3CCN(c4ccccc4)CC3)nn2)ccc1Br | nt | nt | -4 | nt | nt
Cc1ccc(/C=C/S(=O)(=O)N2CCN(c3cc(-n4cncn4)ncn3)CC2)cc1 | nt | nt | -21 | nt | nt
CC(C)(C)c1cc(CCC(=O)NNC(=S)NC(=O)c2ccccc2)cc(C(C)(C)C)c1O | 14 | 64 | 17 | -24 | 89*
O=C(Nc1cccc(O)c1)c1ccc(Br)cc1 | -4 | 9 | 7 | 9 | -1
SMILES | Mtb betalactam | RN4220 kill | SSB-PriA inh | Mtb hypoxia rep | ugtP null kill
CCN1CCCc2cc(CCNC(=O)Nc3ccc(OC)c(OC)c3)ccc21 | nt | nt | 70* | nt | nt
Cc1ccc(S(=O)(=O)N=C2C=C(Nc3ccc(O)cc3)C(=O)c3ccccc32)cc1 | nt | nt | 64* | nt | nt
CN(C)S(=O)(=O)N1CC(n2ccnn2)C1 | nt | nt | -4 | nt | nt
CCOc1ccc(Nc2nc(N3CCCCC3)nc(N3CCCCC3)n2)cc1 | 2 | -2 | -7 | 7 | 92*
CC(=O)OCC1=C(C(=O)O)N2C(=O)[C@@H](NC(=O)Cc3cccs3)[C@H]2SC1 | 4 | 99* | 5 | nt | 99*
COc1ccccc1N1CCN(Cc2ccc(O)c3ncccc23)CC1 | 72 | 7 | 73* | -6 | -2
CCCCCCCCCCCC(=O)c1c(O)cccc1O | -5 | 100* | -7 | nt | 100*
O=C(CCC1CCCC1)c1c(O)c2ccccc2oc1=O | 99 | 100* | -4 | 1 | 100*
O=C(Nc1nnc(C2CCCCC2)s1)c1cccs1 | 10 | -2 | -4 | -4 | 1
O=C(NN=Cc1c[nH]c2ccccc12)c1cc(-c2ccc(-c3ccccc3)cc2)n[nH]1 | nt | 87* | -8 | 4 | 28
O=C(Nc1ccc2c(c1)OCO2)c1c[nH]c(=O)n(-c2ccc(F)cc2)c1=O | 2 | -2 | 38*! | 13 | 7
Cc1nnsc1C(=O)N1CCC(CNC(=O)c2ccc(OC(F)(F)F)cc2)CC1 | nt | nt | -16 | nt | nt
CCOc1ccc(C(=O)Nc2ccc(N3CCN(C)CC3)cc2)cc1 | 4 | 6 | -4 | 18 | 11
